Measurements taken from PubChem BioAssay AID1159580 (chemical genetic matrix, 2015).
Where “and” joins values, the source holds several entries; their conditions need not be identical. Equal entries are not always repeated. About 2,000 (36%) of roughly 5,500 compounds were called active. About 18% were inconclusive and are not listed. Rule as the data show it: active = normalized growth mostly below about 0.91 (no sharp cut-off); inconclusive = no clear call, values can overlap the other calls; inactive = mostly above about 0.92. The list shows a part of the results.

Assay: chemical genetic growth profiling, strain panel (AID 1159580);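 also: tested at 20 µM; growth read once vehicle control cultures reached saturation at 30 °C; 1 = growth at the plate median or of vehicle wells; lower values mean less growth of the strain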
Conditions: S. cerevisiae deletion strains, growth OD

Measured: normalized growth

Nc1nc2ncc(=O)[nH]c2c(=O)[nH]1
inactive: locus YAL013W, strain DEP1, active compounds read low 1 | locus YAL021C, strain ccr4, active compounds read low 0.978 | locus YAL026C, strain drs2, active compounds read low 0.999 | locus YAL030W, strain snc1, active compounds read low 0.98 | locus YBL061C, strain skt5, active compounds read low 0.973 | locus YBR009C, strain hhf1, active compounds read low 0.995 | locus YBR021W, strain FUR4, active compounds read low 0.99 | locus YBR023C, strain chs3, active compounds read low 0.979 | locus YBR171W, strain sec66, active compounds read low 0.983 | locus YBR229C, strain ROT2, active compounds read low 1 | locus YBR231C, strain swc5, active compounds read low 0.989 | locus YBR279W, strain paf1, active compounds read low 0.984 | locus YCL011C, strain gbp2, active compounds read low 0.989 | locus YCL016C, strain dcc1, active compounds read low 0.976 | locus YCL029C, strain bik1, active compounds read low 0.989 | locus YCL061C, strain MRC1, active compounds read low 0.977 | locus YCL069W, strain vba3, active compounds read low 0.989 | locus YCR088W, strain abp1, active compounds read low 0.972 | locus YDL005C, strain med2, active compounds read low 0.965 | locus YDL035C, strain GPR1, active compounds read low 1.01 | locus YDL040C, strain nat1, active compounds read low 0.986 | locus YDL074C, strain BRE1, active compounds read low 1.06 | locus YDL101C, strain DUN1, active compounds read low 1 | locus YDL134C, strain PPH21, active compounds read low 1 | locus YDL185W, strain tfp1, active compounds read low 0.975 | locus YDL192W, strain arf1, active compounds read low 0.989 | locus YDR001C, strain nth1, active compounds read low 0.972 | locus YDR069C, strain doa4, active compounds read low 1.01 | locus YDR101C, strain arx1, active compounds read low 0.998 | locus YDR137W, strain rgp1, active compounds read low 0.971 | locus YDR150W, strain NUM1, active compounds read low 0.997 | locus YDR159W, strain sac3, active compounds read low 0.973 | locus YDR162C, strain NBP2, active compounds read low 1.01 | locus YDR195W, strain ref2 0.949 | locus YDR297W, strain sur2, active compounds read low 0.982 | locus YDR318W, strain mcm21, active compounds read low 0.993 | locus YDR334W, strain swr1, active compounds read low 0.98 | locus YDR335W, strain msn5, active compounds read low 0.978 | locus YDR388W, active compounds read low 0.985 | locus YDR392W, strain spt3, active compounds read low 0.927 | locus YDR502C, strain sam2, active compounds read low 0.996 | locus YEL003W, strain gim4, active compounds read low 0.981 | locus YEL037C, strain rad23, active compounds read low 0.995 | locus YEL061C, strain CIN8 (second series), active compounds read low 0.976 | locus YEL061C, strain CIN8, active compounds read low 1 | locus YER015W, strain faa2, active compounds read low 1 | locus YER016W, strain bim1, active compounds read low 0.984 | locus YER110C, active compounds read low 0.976 | locus YER111C, strain swi4, active compounds read low 0.957 | locus YER155C, strain BEM2 (second series), active compounds read low 0.985 | locus YER155C, strain BEM2, active compounds read low 0.993 | locus YER167W, strain BCK2, active compounds read low 0.994 | locus YFR010W, strain ubp6, active compounds read low 0.977 | locus YGL078C, strain dbp3, active compounds read low 0.976 | locus YGL086W, strain mad1, active compounds read low 0.989 | locus YGL167C, strain pmr1, active compounds read low 0.968 | locus YGL173C, strain kem1, active compounds read low 0.981 | locus YGL227W, strain vid30, active compounds read low 0.988 | locus YGL240W, strain doc1, active compounds read low 1 | locus YGL248W, strain PDE1, active compounds read low 1.01 | locus YGL253W, strain hxk2, active compounds read low 0.976 | locus YGR078C, strain PAC10, active compounds read low 1.03 | locus YGR135W, strain pre9, active compounds read low 1.02 | locus YGR229C, strain SMI1, active compounds read low 1.04 | locus YGR252W, strain gcn5, active compounds read low 1.01 | locus YHR013C, strain ard1, active compounds read low 0.946 | locus YHR027C, strain rpn1, active compounds read low 0.98 | locus YHR030C, strain SLT2, active compounds read low 1 and 0.966 | locus YHR079C, strain IRE1 (second series), active compounds read low 0.997 | locus YHR079C, strain IRE1, active compounds read low 0.967 | locus YHR094C, strain hxt1, active compounds read low 0.965 | locus YHR129C, strain ARP1, active compounds read low 1 | locus YHR142W, strain chs7, active compounds read low 0.941 | locus YHR200W, strain rpn10, active compounds read low 0.988 | locus YIL066C, strain RNR3, active compounds read low 1.01 | locus YIL073C, strain SPO22, active compounds read low 0.921 | locus YIL125W, strain kgd1, active compounds read low 0.981 | locus YIR030C, strain dcg1, active compounds read low 0.994 | locus YJL092W, strain hpr5, active compounds read low 0.976 | locus YJL095W, strain BCK1 (second series), active compounds read low 0.98 | locus YJL095W, strain BCK1, active compounds read low 1.06 and 0.983 | locus YJL115W, strain asf1, active compounds read low 0.977 | locus YJL129C, strain trk1, active compounds read low 0.953 | locus YJL134W, strain LCB3, active compounds read low 0.997 | locus YJL154C, strain vps35, active compounds read low 0.971 | locus YJL164C, strain tpk1, active compounds read low 0.979 | locus YJL166W, strain qcr8, active compounds read low 0.982 | locus YJL168C, strain set2, active compounds read low 0.988 | locus YJL187C, strain SWE1 (second series), active compounds read low 0.999 | locus YJL187C, strain SWE1, active compounds read low 0.976 | locus YJR043C, strain POL32, active compounds read low 1.01 | locus YJR066W, strain TOR1, active compounds read low 0.945
